Reference: PubChem BioAssay (NCI)
This is part of a sample that, as a whole, favours compounds with a hit. Of some 83,000 tested, about 20% had one in any assay.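 For each line, cells grew in 96-well plates with the test compound present at a single concentration for 48 hours.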 Values without a mark were called inactive. Active and inactive are the calls of the source.

Each compound was assayed on HOP-92 NSCLC (assay: NCI-60 one-dose screen, 48 h (100 = growth as untreated, 0 = no growth, -100 = all killed)). Details: 10 µM unless noted.
Experimental: Growth inhibition of the HOP-92 human Non-Small Cell Lung tumor cell line is measured as a screen for anti-cancer activity. Cells are grown in 96 well plates and exposed to the test compound for 48 hours. Compounds are tested at a single concentration, which is 10^-5 M for most compounds. The reported endpoint is percent growth (GI% or GIPRCNT), where numbers from 0 - 100% represent growth inhibition, and numbers from -100% - 0 represent cell death. For example, a value of 40 represents 60% growth inhibition. A value of 0 means no net growth occurred over the course of the experiment. A value of -40 indicates 40% of cells at the beginning of the experiment died by the end of the experiment. A value of -100 means all cells are dead at the end of the experiment.
NCI-60 Human Tumor Cell Lines Screen was performed using the standard one-dose NCI protocol, which is described in more detail at https://dtp.cancer.gov/discovery_development/nci-60/default.htm.
Compounds with GIPRCNT values below 10 were considered active. Activity score was based on GIPRCNT using the following formula: […]
Score is 0 for GIPRCNT values of 100 or above, 50 for GIPRCNT values of 0, and 100 for GIPRCNT values of -100.

Compound	growth
CCCn1cnc2c(c1=N)C(c1ccc(F)cc1)c1sc3c(F)cccc3c1O2 (stereo not given)	67.5%
O=C(CCl)NNc1nccc(Nc2ccc(S(=O)(=O)Nc3ccncc3)cc2)n1	37.3%
C/C=C(\C)C(=O)N[C@H]1C(O)C[C@]2(C)C3CC[C@@]4(C)C(CC[C@@H]4C(C)N(C)C)C3CCC2C1O (stereo not given in full)	46.6%
C=C1C(=O)O[C@H]2[C@H]1CC/C(COC(=O)c1cc3cc(Cl)ccc3[nH]1)=C\CC[C@@]1(C)O[C@@H]21	-80.3% (active)
O=C(Nc1ncc(Cc2cc(C(F)(F)F)ccc2Cl)s1)c1cccs1	47.1%
CNC(=O)c1cc(Oc2ccc3c(c2)sc2nc(-c4ccc(OC)cc4)cn23)ccn1	35%
CCOC(=O)c1ccccc1-c1c2ccc(=[N+](C)C)cc-2oc2cc(N(C)C)ccc12	-19.3% (active)
N#CSc1c[nH]c2cccc(/C=C/C(=O)/C=C(O)/C=C/c3cccc4[nH]cc(SC#N)c34)c12	-72% (active)
Oc1c(CN2CCCC2)cc(CSCc2ccccc2)c2cccnc12	14.5%
CCOc1cccc(/C=N/NC(=O)c2cccc(Nc3ccnc(C(F)(F)F)c3)c2)c1O	51.3%
CCOC(=O)c1nn(CC(O)c2ccccc2)c(NC(=O)Nc2cccc(F)c2)c1C (stereo not given)	99.8%
O=C(O)/C=C/C(=O)Nc1cccc(Cn2nnc3cc(Cl)c(Cl)cc32)c1	97.5%
Cc1c2cccnc2c(C)c2c1c1cc(CO)ccc1n2C	32.9%
Cc1ccc(S(=O)(=O)c2nc(-c3ccccc3)oc2Sc2nc3ccccc3s2)cc1	73.9%
C=C1C(=O)O[C@H]2[C@H]1CC/C(COC(=O)c1ccc(C(=O)O)s1)=C\CC[C@@]1(C)O[C@@H]21	1.03% (active)
CC1C=CC(OC(=O)C(C)(O)CCC(O)(C(=O)OC2CC(O)C(C(C)C)CC2(C)O)C(C)C)(C(C)C)CC1 (stereo not given)	-67.1% [4.63 µM] (active)
CCOC(=O)c1c(C)nc2ccccc2c1/C=C/c1cccs1	68.6%
[2H]C([2H])([2H])Oc1ccc(F)cc1/C=C/C(=O)/C=C(/C=C/c1cc(F)ccc1OC([2H])([2H])[2H])OB(F)F	99.7%
N#Cc1nc(-c2ccccc2)oc1S(=O)(=O)N1CCN(c2ccc(F)cc2)CC1	76%
COC(=O)N1CC(Oc2ccccn2)C2CC1c1ccccc1O2 (stereo not given)	90.3%

Compound	growth
CN(C)CCN1C(=O)c2cccc3c(/C=C/CN4C(=O)c5cccc6cccc(c56)C4=O)ccc(c23)C1=O	94.2%
CCCCNC(=O)Oc1ccc(/C(=C(/C)Cc2ccc(OC)cc2)c2ccc(OCCN3CCCCC3)cc2)cc1	63.4%
O=S1(=O)C=C(c2ccccc2)C(c2ccccc2)=C1	-1.68% (active)
Cc1ccc(C)c(/C=C2\CN(C(=O)OC(C)(C)C)C/C(=C\c3cc(C)ccc3C)C2=O)c1	91.3%
N[C@H]1CCC[C@@H]1NCCCCN1C(=O)c2cccc3cc([N+](=O)[O-])cc(c23)C1=O	30.1%
CC/C(Cc1ccccc1)=C(\c1ccc(OCCCN(C)C)cc1)c1ccc(OC(=O)NCc2ccccc2)cc1	38.6%
Cc1c2ccncc2c(C)c2c1c1cc(CO)ccc1n2C	-5.78% (active)
COc1ccc(C2CC(c3cc(OC)c(OC)c(OC)c3)=NO2)cc1OCCCCOc1cc2c(cc1OC)C(=O)N1CCC[C@H]1C=N2 (stereo not given in full)	20.3%
Nc1ccc(-c2csc(-n3[nH]c(=O)ccc3=O)n2)cc1	103%
Nc1nc(N)c2c(n1)NC(c1ccc(Cl)cc1)C1CCc3ccccc3C1=N2 (stereo not given)	94.3%
CN1CCN(Cc2ccc(NC(=O)c3cncc(C#Cc4cnc5ccc(Cl)nn45)c3)cc2C(F)(F)F)CC1	-16.3% (active)
CC(=O)O[C@H]1C[C@@H]2C(C)(C)C(=O)CC[C@@]2(C)c2ccc(C(C)C)cc21	96.5%
Cc1ccc(C(=O)Nc2cccc(C#Cc3cccc4[nH]nc(N)c34)c2)cc1C(F)(F)F	63.8%
C=CC(=O)Nc1ccc(Oc2nccc(Nc3nnc(-c4ccc(C)cc4)s3)n2)cc1	72.4%
Cc1ccc(S(=O)(=O)N2CCC(=O)c3ccccc32)cc1	80.8%
CCN1C(=O)N(CC)C2Nn3c(s/c(=C\c4ccccc4Br)c3=O)=NC21 (stereo not given)	42.9%
CN(CCCNC(=O)CCOCCOCCOCCNC(=O)Cc1ccc2ccc3cccc4ccc1c2c34)CCCNc1cc(-c2ccc3ccccc3c2)nc2ccccc12	-88.2% (active)
N#C/C(=C\C=C\c1ccc(-c2cc(Cl)ccc2Cl)o1)c1nc2ccccc2s1	89.1%
CC1(C)[C@@H](O[C@@H]2OC[C@@H](O[C@@H]3O[C@H](CO)[C@@H](O)[C@H](O)[C@H]3O[C@@H]3OC[C@@H](O)[C@H](O)[C@H]3O)[C@H](O)[C@H]2O[C@@H]2O[C@H](CO)[C@@H](O)[C@H](O)[C@H]2O)CC[C@]2(C)[C@H]3CC[C@]45OC[C@@]6(CC[C@](C)(C=O)C[C@H]64)[C@H](O)C[C@@]5(C)[C@]3(C)CC[C@@H]12	-63.7% (active)
CN1CCN(CCCOc2cccc3nc(Nc4ccc(F)c(F)c4)ccc23)CC1	0.0965% (active)
